The record followed here is PubChem BioAssay (NCATS).

Inconclusive results are not listed. Activity calls are given as the source filed them. Calls come from the whole dose curve; as a rule, active = well fitted curve in the direction sought with a large enough effect; inconclusive = small, poorly fitted or top-dose-only effect, or another doubt; inactive = no such curve, though single readings can be large; an effect the other way counts as inactive or inconclusive.

A short description of assay [1]: Quantitative High-Throughput drug screen in 47 multiple myeloma cell lines against the NCATS MIPE library collection: ARD_JJKsccE7 cell viability assay (AID 1918929; note: potency is the fitted concentration of half-maximal effect). The method in brief:
(§1)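 Inhibition of cell viability is measured here. Each line was plated at 500 cells per well, treated with MIPE 4.0 drugs, kept 48 hours at 37C, then assayed for ATP content by CellTiter-Glo luminescence.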

A short description of assay [2]: Quantitative High-Throughput drug screen in 47 multiple myeloma cell lines against the NCATS MIPE library collection: Karpas620_DSMZ cell viability assay (AID 1918959). Note: nearly all actives have a fitted effect of over 30% in size. The procedure, abridged:
(§2)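 Luminescent ATP measurement with CellTiter-Glo gives viability, scaled between DMSO-only wells (100%) and media-only wells (0%). Cells, 500 per well, faced library compounds for 48 hours at 37C.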

A short description of assay [3]: Quantitative High-Throughput drug screen in 47 multiple myeloma cell lines against the NCATS MIPE library collection: KHM11_PLB cell viability assay (AID 1918962). Note: nearly all actives have a fitted effect of over 35% in size. Note: potency is the fitted concentration of half-maximal effect. The procedure, abridged:
as §2

Assay [4] in a line: Quantitative High-Throughput drug screen in 47 multiple myeloma cell lines against the NCATS MIPE library collection: JIM3_ECACC cell viability assay (AID 1918963; note: nearly all actives have a fitted effect of over 35% in size; note: potency is the fitted concentration of half-maximal effect). The method in brief:
as §2

The nature of assay [5]: Quantitative High-Throughput drug screen in 47 multiple myeloma cell lines against the NCATS MIPE library collection: INA6_PLB cell viability assay (AID 1918965; note: potency is the fitted concentration of half-maximal effect; nearly all actives have a fitted effect of over 55% in size). The procedure, abridged:
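Steps: seed 500 cells per well; pin-transfer MIPE 4.0 library; incubate 48 h at 37C, 5% CO2, humidified; add CellTiter-Glo, 5 min room temperature; read luminescence.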

Assay [6] in a line: Quantitative High-Throughput drug screen in 47 multiple myeloma cell lines against the NCATS MIPE library collection: JJN3_DSMZ cell viability assay (AID 1918966; note: nearly all actives have a fitted effect of over 50% in size; note: potency is the fitted concentration of half-maximal effect). The procedure, abridged:
as §1

Assay [7] can be described thus: Quantitative High-Throughput drug screen in 47 multiple myeloma cell lines against the NCATS MIPE library collection: KMM1_JCRB cell viability assay (AID 1918960). Note: nearly all actives have a fitted effect of over 30% in size. Note: potency is the fitted concentration of half-maximal effect. The method in brief:
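Myeloma cells, 500 per well, were exposed to MIPE 4.0 drugs by pin transfer for 48 h at 37 °C, 5% CO2. Viability was read as ATP luminescence with CellTiter-Glo, normalised to DMSO-only (100%) and medium-only (0%) wells.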

Assay [8] in a line: Quantitative High-Throughput drug screen in 47 multiple myeloma cell lines against the NCATS MIPE library collection: JIM1_ECACC cell viability assay (AID 1918964; note: potency is the fitted concentration of half-maximal effect). The method in brief:
as §1

On to `CNS(=O)(=O)CCc1ccc2[nH]cc(C3CCN(C)CC3)c2c1`, for which the Potency in assay [1] is 10500 nM (active); in assay [3] it was 1180 nM (active); in assay [4] it was 2350 nM (active); in assay [5], 2090 nM (active); in assay [6], 41.8 nM (active). The Potency entry in assay [2] was “inactive”.

Take `CC(C)OC(=O)OCOP(=O)(CO[C@H](C)Cn1cnc2c(N)ncnc21)OCOC(=O)OC(C)C`: the Potency in assay [7] was 20900 nM (active); in assay [4] it was 16600 nM (active); in assay [6], 18700 nM (active).

With `CC1CC2C3CCC4=CC(=O)C=C[C@]4(C)[C@@]3(F)[C@@H](O)C[C@]2(C)[C@@]1(O)C(=O)CO` (some centres undefined), the Potency was 833 nM (active) in assay [3] and 2.3 nM (active) in assay [8]. Further, the Potency entry in assay [4] is “inactive”.

As to `CNS(=O)(=O)Cc1ccc2[nH]cc(CCN(C)C)c2c1`, the Potency result in assay [4] and in assay [8] was “inactive” each time.

As for `O=S(=O)(c1cccc2cnccc12)N1CCCNCC1`, the Potency result in assay [1] was “inactive”.

Regarding `CCn1cc(C(=O)O)c(=O)c2cc(F)c(N3CCN(C)CC3)cc21`, in assay [1], the Potency is 13.2 nM (active). The Potency result in assay [2] and in assay [4] was “inactive” each time.

With `O=C(NCC1CN(c2ccc(N3CCOCC3=O)cc2)C(=O)O1)c1ccc(Cl)s1` (centres undefined), in assay [1], the Potency was 23500 nM (active). Besides, the Potency entry in assay [4] was “inactive”.

In the case of `CCC(=O)O[C@]1(C(=O)CCl)[C@@H](C)C[C@H]2[C@@H]3CCC4=CC(=O)C=C[C@]4(C)[C@@]3(F)[C@@H](O)C[C@@]21C`, the Potency entry in assay [3] and in assay [4] was “inactive” throughout.

`CC(=O)[C@H]1CC[C@H]2[C@@H]3CC=C4C[C@@H](O)CC[C@]4(C)[C@H]3CC[C@]12C`: the Potency result in assay [2], in assay [7], in assay [3] and in assay [4] was “inactive” throughout.

Consider `CCCN[C@H]1CCc2nc(N)sc2C1`, for which the Potency entry in assay [4], in assay [8] and in assay [6] was “inactive” each time.
